Hits are enriched below; roughly 0.87% of the tested compounds scored in any of these assays.
FEN1 inhibitor – inhibitors of human flap endonuclease 1. Recombinant FEN1 flap cleavage, fluorescence, 15 min. Potency, µM (series often up to 114 µM), hits mostly inhibitors. actives 0.35% (n = 390,000). AID 588795; note: nearly all actives have a fitted effect of over 65% in size
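Enzyme 10 nM, 15 min RT preincubation with compound; start with substrate 50 nM final; reads at 0 and 15 min; qHTS titration, four-parameter Hill fit.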
BLM inh – blocks DNA unwinding by human BLM helicase; P54132; recombinant BLM DNA unwinding, fluorescence dequenching; Potency, µM (highest dose often 56.1 µM), hits mostly inhibitors; actives 0.2% (n = 350,000); note: nearly all actives have a fitted effect of over 35% in size
WRN inhibitor – blocks human WRN helicase; Q14191; WRN helicase unwinding, fluorescent forked duplex, kinetic; Potency, µM (highest dose often 114 µM), most hits filed as inhibitors; actives 0.46% (n = 360,000); AID 651768; note: nearly all actives have a fitted effect of over 55% in size
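WRN at 20 nM final preincubated with compound 15 min at room temperature; reaction started with 100 nM fluorophore/quencher forked duplex oligonucleotide and 2 mM ATP final. Unwinding followed kinetically by red fluorescence (ex 525, em 598 nm).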
RECQ1 inh – blocks DNA unwinding by human RECQ1. P46063. RECQ1 DNA unwinding, red fluorescence kinetic read. Potency, µM (doses to about 57.3 µM), usual class: inhibitors. actives 0.54% (n = 240,000); note: nearly all actives have a fitted effect of over 30% in size
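50 nM RECQ1T1 preincubated 15 min with compound in Tris pH 8.0 buffer with MgCl2, DTT, Tween-20 and 2.5 ug/ml poly(dI-dC); started with 200 nM TAMRA/BHQ-2 forked duplex and 2 mM ATP. Unwinding read as fluorescence (525/598 nm), two reads 2 h apart.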
APE1 inh – APE1 (human) endonuclease inhibition. P27695. recombinant APE1, TAMRA/BHQ-2 abasic DNA cleavage fluorescence. Potency, µM (highest dose often 65.8 µM), hits mostly inhibitors. actives 0.35% (n = 350,000). AID 2517; note: nearly all actives have a fitted effect of over 55% in size
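Incision of a quenched TAMRA/BHQ-2 THF abasic-site duplex (50 nM) by 0.75 nM APE1, after 15 min compound preincubation, measured as fluorescence increase over three 60 s reads. Values normalized to buffer, DMSO and NSC13755 control wells.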
Numbers stand for hits; - = inactive; ? = inconclusive; . = not tested or not shown; ! = not active in a repeat; [ ] = dose if it differs, or a comment. Calls come from the whole dose curve; as a rule, active = well fitted curve in the direction sought with a large enough effect; inconclusive = small, poorly fitted or top-dose-only effect, or another doubt; inactive = no such curve, though single readings can be large; an effect the other way counts as inactive or inconclusive.

SMILES	FEN1 inhibitor	BLM inh	WRN inhibitor	RECQ1 inh	APE1 inh
COc1cc(C2NC(=O)NC(C)=C2C(=O)OCc2ccccc2)ccc1O (centres undefined)	-	14µM	-	-	-
NC(=O)C1CCN(c2nc(-c3ccccc3Cl)cs2)CC1	.	.	.	.	-
CCOc1ccc(-c2cc3cc(OC)c(OC)cc3c(C)n2)cc1	-	-	-	-	-
CCOC(=O)N1CCc2c(sc(NCc3ccc(N(C)C)cc3)c2C(=O)Nc2ccccc2OCC)C1	-	-	.	.	.
Cc1cnc(C(=O)OCc2nc3ccsc3c(=O)[nH]2)cn1	?	.	50.1µM	.	-
CCOc1ccc(NC(=O)CSc2nc3ccsc3c(=O)n2CCCCC(=O)O)cc1	.	.	-[11.6 µM]	.	.
O=C(CSc1ccc(Br)c2cccc(Cl)c12)Nc1ccc(S(=O)(=O)Nc2nccs2)cc1	-	-	35µM	-	-
C=C(C)C(=O)Nc1cccc(C2=NOC3(C2)C[C@@H](C(N)=O)N(C(=O)c2ccc(Cl)cc2)C3)c1 (some centres undefined)	?	-	45µM	13µM	?
COC(=O)c1ccc(N)cc1O	-	-	-	-	?
COc1cc2ccc3c(CCN(C)C)cc(OC)c(OC)c3c2cc1OC	?	-	-	.	-
O=C(O)c1ccc(CSc2nnc(-c3ccc([S+](=O)([O-])N4CCCC4)cc3)n2-c2ccccc2)cc1	.	.	.	.	-
Cc1c(C(=O)O)cnc2c([N+](=O)[O-])cnn12	-	-	79µM	-	-
C=CC[n+]1ccc(/C=C2\C=Cc3cc(C)ccc3N2CC)c2ccccc21	?	?	40µM	-	-
O=S(=O)(c1ccccc1)N1N=C(c2cccs2)CC1c1ccc(F)cc1 (centres undefined)	-	-	-	-	-
O=S(=O)(O)c1cc(O)c2c(O)c(N=Nc3cc(Cl)ccc3O)c(S(=O)(=O)O)cc2c1	?	-	45µM	.	12µM
O=c1[nH]n2c(=O)c3c([nH]c2c1N=Nc1cccc(Cl)c1)CCC3	?	16µM	?	-	-
O=C(CCl)N1N=C(c2ccco2)CC1c1ccco1 (centres undefined)	?	-	56µM	.	-
CC1CC(C)CN(C(=O)COC(=O)c2ccc([N+](=O)[O-])o2)C1 (centres undefined)	-	.	-	.	-
CCCCCCN(C(=O)CCCCCN1C(=O)NC(c2ccc(C3CCCCC3)cc2)C(C(=O)OCc2ccccc2)=C1C)C(C(=O)NCCCC)c1ccc(OCC(=O)OC)c(C(=O)OC)c1 (centres undefined)	.	-	.	-	0.45µM!
CCN(CC)CCOC(=O)c1ccc(NC(=O)c2cc3cccc(OC)c3oc2=O)cc1	-	-	.	.	.
Cc1ccccc1Nc1nc(NCc2ccco2)c2ccccc2n1	-	-	-	-	-
N#Cc1ccccc1Cn1c(=O)n(CCCC(=O)NCc2ccccc2Cl)c(=O)c2ccccc21	-	-	.	.	.
C[C@@H]1Cc2c(O)c(O)cc(O)c2C(=O)O1	56µM	-	-	-	?
S=c1[nH]nc(-c2cc(-c3ccccc3)n[nH]2)n1/N=C/C(Br)=C/c1ccccc1	?	-	44.7µM	-	-
CCNc1nc(NCC)n2c(SCC(=O)Nc3ccccc3Cl)nnc2n1	-	.	-	.	-
SMILES	FEN1 inhibitor	BLM inh	WRN inhibitor	RECQ1 inh	APE1 inh
COc1ccc(NC(=O)C2CCCN2S(=O)(=O)c2ccc3c(c2)CCCC(=O)N3)cc1Cl (centres undefined)	-	-	.	.	.
COc1ccc(-c2cc(C(F)(F)F)n3nc(C(=O)NCC45CC6CC(CC(C6)C4)C5)cc3n2)cc1	-	-	.	.	.
Cc1cccc(NS(=O)(=O)c2ccc3c(c2)CCN3C(=O)CCC(=O)O)c1C	-	-	.	.	.
Cc1ccc2nc(-c3ccc(N=Nc4cc(S(=O)(=O)O)c5ccccc5c4O)cc3)sc2c1S(=O)(=O)O	7.1µM	.	.	.	.
c1coc(-c2nc(-c3ccco3)c(-c3ccco3)nc2-c2ccco2)c1	35µM	14µM	20µM	4µM	1.4µM
COc1ccc(/C=C/c2ccc3ccccc3[n+]2C)cc1OC	-	-	-	.	-
O=C(/C=C/c1ccc(Cl)cc1)N1CCN(c2c(Cl)cccc2[N+](=O)[O-])CC1	-	-	-	-	-
CCOC(=O)c1ccc(NC(=O)C2CCN(S(=O)(=O)Cc3ccccc3)CC2)cc1	-	-	.	.	.
Cc1nnc(SCC(=O)NCc2ccco2)[nH]c1=O	-	-	-	-	25µM
COc1ccc(C(=O)NC(=S)Nc2ccc(N3CCCC3)cc2)cc1	-	-	-	-	-
O=C(NCCCN1CCOCC1)C(=O)N/N=C/c1c2ccccc2cc2ccccc12	39.8µM	-	-	-	-
COc1ccc(COC(=O)C2=C(C)NC(=O)NC2c2ccc(O)c(OC)c2)cc1 (centres undefined)	-	-	-	-	-
COc1ccc(C(=O)N2C(=S)NC(=O)/C2=C\c2ccc(C)cc2)cc1	?	?	50µM	-	-
COc1ccccc1/C=C1\SC(=S)N(C(C(=O)O)c2ccccc2)C1=O (centres undefined)	-	-	-	-	-
Nc1[nH]n2c(=O)cc(-c3ccccc3)nc2c1N=Nc1ccc(S(N)(=O)=O)cc1	-	-	-	-	8.9µM
O=c1c2ccccc2sn1-c1ccc(F)cc1	79µM	.	-[11.6 µM]	.	-
Cc1ccccc1-c1nc2scc(CCNC(=O)c3ccco3)n2n1	-	-	.	.	.
CCNc1nc(NCC)n2c(SCC(=O)Nc3ccccc3C(F)(F)F)nnc2n1	-	.	-[11.6 µM]	.	21µM
Cc1ccc(S(=O)(=O)N2CCN(c3nc(-n4ccnc4)nc4ccccc34)CC2)cc1	-	.	.	.	.
CSc1ccc(/C=N/NC(=O)c2ccc(C)c(C)c2)cc1	-	28µM	-[11.6 µM]	-	-
COc1ccc(NC(=O)CCCn2nc(C)c3sc4ccccc4c3c2=O)cc1	-	-	.	.	.
COc1ccc(NC(=O)/C(Cl)=C(/Cl)S(=O)Cc2ccccc2Cl)cn1 (centres undefined)	-	-	11µM	-	-
CCOc1ccc(/C=C2/SC(=S)N(CCC(=O)Nc3ccc(C(=O)O)cc3)C2=O)cc1	-	-	-[11.6 µM]	.	7.5µM
COc1ccccc1NC(=O)Cn1c(O)c(N=NC(=O)c2ccccc2O)c2ccccc21	?	18µM	-[11.6 µM]	-	-
Cc1cccc(C)c1NC(=O)c1sc(-n2nc(C)c(Cc3ccccc3)c2C)nc1C	-	-	.	.	.
SMILES	FEN1 inhibitor	BLM inh	WRN inhibitor	RECQ1 inh	APE1 inh
COc1ccc(N2C(=O)CSC23C(=O)N(CC(=O)NC2CCCCC2)c2ccccc23)cc1 (centres undefined)	-	-	.	.	.
C/C1=C2/[N-]C(C(CC(N)=O)[C@@]2(C)CCC(=O)NCC(C)OP(=O)([O-])O[C@H]2[C@@H](O)[C@@H](n3cnc4cc(C)c(C)cc43)O[C@@H]2CO)[C@]2(C)N=C(/C(C)=C3N=C(/C=C4N=C1C(CCC(N)=O)C\4(C)C)[C@@H](CCC(N)=O)[C@]\3(C)CC(N)=O)[C@@H](CCC(N)=O)[C@]2(C)CC(N)=O.CC(=O)O.[Co] (some centres undefined)	.	25µM	.	.	.
COc1ccc(OC)c(NC(=O)C(=O)/C=C(\O)c2cc(OC)ccc2OC)c1	39.8µM	-	-	-	-
O=C(NCc1ccccc1Cl)C(=O)NCC(c1ccco1)S(=O)(=O)c1cccs1 (centres undefined)	-	-	.	.	.
CCc1nnc(NS(=O)(=O)c2ccc(N/C=C\C(=O)c3ccc4ccccc4c3)cc2)s1	?	-	50µM	-	-
CCOC(=O)c1cnn2c(C(F)(F)F)cc(-c3ccc(Br)cc3)nc12	-	-	.	.	.
O=C(Nc1cccc(Br)c1)c1ccc2nc(N3C(=O)CCC3=O)sc2c1	-	-	?	-	-
Cc1ccccc1CNC(=O)C(=O)NCC(c1cccs1)S(=O)(=O)c1ccc(Cl)cc1 (centres undefined)	-	-	.	.	.

Bioassay records: PubChem BioAssay, National Center for Advancing Translational Sciences (NCATS)
